# According to PubChem BioAssay:
# Calls of active or inactive are those of the source.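 Rule for the calls: active = normalized viability below 100% at a tested concentration; inactive = the rest.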
# Assay: ovarian cancer cell viability with rucaparib, profiling panel, oncology-focused library, rucaparib conditional (AID 1508598)
# Details: patient-derived ovarian cancer cells, CellTiter-Glo viability, 144 h; at 0.0781 µM; OCI-P5x cells; with rucaparib 20 µM; hits give low values; 100% = cells with rucaparib alone
row,SMILES,viability
1,CC(C)[C@@]12O[C@@H]1[C@@H]1O[C@]13[C@]1(O[C@@H]1C[C@@H]1C4=C(CC[C@@]13C)C(=O)OC4)[C@@H]2O,11.1% (active)
2,C/C(=C\c1csc(C)n1)[C@H]1C[C@@H]2O[C@]2(C)CCC[C@H](C)[C@H](O)[C@@H](C)C(=O)C(C)(C)[C@H](O)CC(=O)O1,45.8% (active)
3,C/C(=C\c1csc(C)n1)[C@H]1C[C@@H]2O[C@@H]2CCC[C@H](C)[C@H](O)[C@@H](C)C(=O)C(C)(C)[C@H](O)CC(=O)O1,57% (active)

# Same assay, conditions: patient-derived ovarian cancer cells, CellTiter-Glo viability, 144 h; at 0.0781 µM; OCI-P5x cells; without rucaparib; hits give low values
row,SMILES,viability
1,CC(C)[C@@]12O[C@@H]1[C@@H]1O[C@]13[C@]1(O[C@@H]1C[C@@H]1C4=C(CC[C@@]13C)C(=O)OC4)[C@@H]2O,9.41% (active)
2,C/C(=C\c1csc(C)n1)[C@H]1C[C@@H]2O[C@]2(C)CCC[C@H](C)[C@H](O)[C@@H](C)C(=O)C(C)(C)[C@H](O)CC(=O)O1,16.3% (active)
3,C/C(=C\c1csc(C)n1)[C@H]1C[C@@H]2O[C@@H]2CCC[C@H](C)[C@H](O)[C@@H](C)C(=O)C(C)(C)[C@H](O)CC(=O)O1,17.9% (active)
